Data published in PubChem BioAssay (NCATS).
Inconclusive results are not listed. Activity calls are given as the source filed them. Unless noted, calls come from the whole dose curve; as a rule, active = well fitted curve in the direction sought with a large enough effect; inconclusive = small, poorly fitted or top-dose-only effect, or another doubt; inactive = no such curve, though single readings can be large; an effect the other way counts as inactive or inconclusive.

Key:
[1] = test system: Zika virus NS2B-NS3 protease (linked construct); experiment: Confirmatory screen NINDS AMC qHTS for Zika virus inhibitors (AID 1347152); note: potency is the fitted concentration of half-maximal effect; nearly all actives have a fitted effect of over 70% in size
In short: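 Linked NS2B-NS3 protease, 1 nM, in 10 mM Tris-HCl pH 8.0, 0.01% Tween 20; compounds preincubated 15 min at room temperature. Nle-KRR-AMC 10 microM (Km 18.3 µM); 15-min fluorescence change (340/450 nm) fitted to 4-parameter Hill.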

[2] = Confirmatory screen NINDS Rhodamine qHTS for Zika virus inhibitors (AID 1347161); note: potency is the fitted concentration of half-maximal effect; nearly all actives have a fitted effect of over 60% in size
In short: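 Each compound, titrated, sat 15 min with 25 nM linked protease before 1.5 microM Rhodamine110 substrate went in. Fluorescence gain over the next 15 min, in pH 8.0 Tris with Tween 20, gave Hill-fitted curves.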

[3] = test system: Zika virus NS2B-NS3 protease (linked construct); experiment: 384 well plate NINDS Rhodamine confirmatory qHTS for Zika virus inhibitors (AID 1347164);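 note: fluorescence from protease cleavage of Ac-LKRR-rhodamine 110 substrate; top concentration of the series differs between compounds; plate controls were no-inhibitor control for no effect and no-enzyme control for full effect; nearly all actives have a fitted effect of over 65% in size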
In short: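 Linked NS2B-NS3 protease (final 5, 30 or 60 nM) preincubated ~15 minutes with compounds, then 10 microM Ac-LKRR-Rhodamine 110 added. Fluorescence (485/538 nm) read after 25 minutes at room temperature, normalized to no-enzyme and no-inhibitor controls.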

[4] = target: Cytochrome P450 2C9 (Homo sapiens) (UniProt P11712); experiment: Cytochrome P450 family 2 subfamily C member 9 (CYP2C9) small molecule antagonists: luciferase biochemical (cell-free) qHTS assay (AID 1645842; active = well fitted curve in the direction sought with a large enough effect in the repeat runs; an effect the other way counts as inactive or inconclusive; note: potency is the fitted concentration of half-maximal effect; nearly all actives have a fitted effect of over 55% in size)
In short: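 Luminescence, after 20 min with luciferin detection reagent, reflected CYP2C9 turnover during a 1 h NADPH-driven reaction at 37C. Enzyme-substrate mix contained 0.4% bovine serum albumin and was preincubated with compound 10 min at room temperature.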

[5] = Primary fluorescence-based thiol-reactive (MSTI) qHTS assay for identification of artifact compounds. (AID 1845221);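 note: thiol-reactive compounds lower the probe fluorescence signal; nearly all actives have a fitted effect of over 65% in size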
In short: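 Probe: MSTI 4 uM, PBS pH 7.4, 2% DMSO. Incubation 1 h, RT, light-protected. Readout fluorescence 525/598 nm.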

NIH3T3 = experiment: Cytotoxic Profiling of Annotated Libraries Using Quantitative High-Throughput Screening (AID 1296008); conditions: Five cell lines viability, CellTiter-Glo ATP luminescence, 48-72 h; max response: stronger effect = lower value; note: nearly all actives have a fitted effect of over 60% in size; note: potency is the fitted concentration of half-maximal effect; for max response: % is set by controls: 0 for no effect and ±100 for the full control effect
In short: (§1)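 Cells exposed to compounds for 48 or 72 hr at 37 degrees Celsius. Viability read as ATP-coupled luminescence with CellTiter-Glo after 10 min at room temperature.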

CAOV3 = experiment: Primary qHTS to identify gynecologic anti-cancer compounds using libraries of approved drugs and bioactive compounds (AID 1345084); conditions: Gynecologic cancer cell panel viability, ATPlite luminescence, 48 h; series mostly up to 57.5 µM; note: nearly all actives have a fitted effect of over 55% in size; note: potency is the fitted concentration of half-maximal effect
In short: (§2)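 Cell viability after 48 h drug treatment, ATPlite luminescence readout; five doses.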

SKOV3 = experiment: as above; conditions: Gynecologic cancer cell panel viability, ATPlite luminescence, 48 h; series mostly up to 57.5 µM
In short: as §2

[6] = target: Cytochrome P450 2D6 (Homo sapiens) (UniProt P10635); experiment: Cytochrome P450 family 2 subfamily D member 6 (CYP2D6) small molecule antagonists: luciferase biochemical (cell-free) qHTS assay (AID 1645840; active = well fitted curve in the direction sought with a large enough effect in the repeat runs; an effect the other way counts as inactive or inconclusive; note: nearly all actives have a fitted effect of over 55% in size; note: potency is the fitted concentration of half-maximal effect; for activity change, negative = inhibition: % is set by controls: 0 for no effect and ±100 for the full control effect)
In short: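 P450-Glo luminescent screen: recombinant CYP2D6 enzyme–proluciferin substrate mix preincubated with compound 10 min at room temperature, then NADPH regeneration added for 1 h at room temperature. Detection reagent added for 20 min; luciferin light read as relative luminescence units.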

[7] = target: Catechol O-methyltransferase (Homo sapiens) (UniProt P21964); experiment: Confirmatory Screen for Target Class Profiling of Small Molecule Inhibitors of Methyltransferases (AID 1745852; calls by dose curve; for activity change, negative = inhibition: % is set by controls: 0 for no effect and ±100 for the full control effect); conditions: MTase-Glo luminescence, SAH detection, recombinant enzyme; measured here: COMT max response; stronger effect = lower value
[8] = target: Guanidinoacetate N-methyltransferase (Homo sapiens) (UniProt Q14353); experiment: as above; conditions: activity change, negative = inhibition: at 57.3 µM (top of the series) unless noted
[9] = target: Nicotinamide N-methyltransferase (Homo sapiens) (UniProt P40261); experiment: as above; conditions: MTase-Glo luminescence, SAH detection, recombinant enzyme; measured here: NNMT max response; stronger effect = lower value
[10] = target: Phenylethanolamine N-methyltransferase (Homo sapiens) (UniProt P11086); experiment: as above; conditions: MTase-Glo luminescence, SAH detection, recombinant enzyme; measured here: PNMT max response; stronger effect = lower value
HaCat = experiment: Cytotoxic Profiling of Annotated Libraries Using Quantitative High-Throughput Screening (AID 1296008); conditions: Five cell lines viability, CellTiter-Glo ATP luminescence, 48-72 h; max response: stronger effect = lower value; note: nearly all actives have a fitted effect of over 60% in size; note: potency is the fitted concentration of half-maximal effect; for max response: % is set by controls: 0 for no effect and ±100 for the full control effect
In short: as §1

[11] = P-glycoprotein substrates identified in KB-8-5-11 adenocarcinoma cell line, qHTS therapeutic library screen (AID 1346987); note: potency is the fitted concentration of half-maximal effect; nearly all actives have a fitted effect of over 65% in size
In short: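 KB-8-5-11, a colchicine-selected P-gp-overexpressing KB-3-1 subline, was grown without colchicine for the assay. Cells were seeded at 500 cells/well, dosed in concentration-response and incubated 72 h at 37 degree C, 5% CO2. Viability was read by CellTiter-Glo luminescence.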

[12] = target: N-terminal Xaa-Pro-Lys N-methyltransferase 1 (Homo sapiens) (UniProt Q9BV86); experiment: Confirmatory qHTS for Inhibitors of N-terminal methyltransferase 1 (NTMT1): MTaseGlo Assay (AID 1645874); note: potency is the fitted concentration of half-maximal effect; nearly all actives have a fitted effect of over 65% in size
In short: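 Compounds are incubated with 125 nM NTMT1 and 100 uM SAM for 15 min before the SPKRIA peptide (1 uM) starts a 30 min room-temperature methylation. SAH is measured by coupled luciferase luminescence and curves fitted to a Hill equation.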

[13] = qHTS drug screen for cell cycle checkpoint inhibitors in PARPi-resistant BRCA-mutant ovarian cancer cell lines. (AID 1963452; calls by dose curve); conditions: PEO1/OlaR viability, CellTiter-Glo luminescence, 96 h, stronger effect = lower value
In short: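 PEO1, PEO4 and PEO1/OlaR ovarian cancer cells, 600 per well, exposed 96 h at 37C to a dilution series. Viability read by CellTiter-Glo luminescence, normalized to DMSO and empty wells; activity summarized as Z-AUC.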

[14] = qHTS to identify inhibitors of the type 1 interferon - major histocompatibility complex class I in skeletal muscle: primary screen against the NCATS Mechanism Interrogation Plate v5.0 (MIPE) Libary (AID 1347411)
In short: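 Immortalized human myoblasts (C25cl48) with HiBit knocked into endogenous HLA-B*08:01 were stimulated with 4 ng/ml IFN-beta and given compounds in 11-point 1:3 titration from 46 uM. After 24 h at 37 C, lytic HiBiT luminescence was read.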

[15] = Drug repurposing screens with cells derived from glioblastoma tumor samples (AID 1345199); conditions: GBM patient neurospheres viability, ATP luminescence, 48 h; note: % is set by controls: 0 for no effect and ±100 for the full control effect; nearly all actives have a fitted effect of over 40% in size
In short: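 Four patient lines of CD133+ GBM neurospheres were screened at several concentrations; hits were retested in those lines plus three slower-growing GBM lines, using 48-hour treatment and ATP-based viability.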

[16] = measured here: PEO1 parental Z-AUC

Sequence of Cytochrome P450 2C9 (Homo sapiens) (P11712 whole entry, looked up): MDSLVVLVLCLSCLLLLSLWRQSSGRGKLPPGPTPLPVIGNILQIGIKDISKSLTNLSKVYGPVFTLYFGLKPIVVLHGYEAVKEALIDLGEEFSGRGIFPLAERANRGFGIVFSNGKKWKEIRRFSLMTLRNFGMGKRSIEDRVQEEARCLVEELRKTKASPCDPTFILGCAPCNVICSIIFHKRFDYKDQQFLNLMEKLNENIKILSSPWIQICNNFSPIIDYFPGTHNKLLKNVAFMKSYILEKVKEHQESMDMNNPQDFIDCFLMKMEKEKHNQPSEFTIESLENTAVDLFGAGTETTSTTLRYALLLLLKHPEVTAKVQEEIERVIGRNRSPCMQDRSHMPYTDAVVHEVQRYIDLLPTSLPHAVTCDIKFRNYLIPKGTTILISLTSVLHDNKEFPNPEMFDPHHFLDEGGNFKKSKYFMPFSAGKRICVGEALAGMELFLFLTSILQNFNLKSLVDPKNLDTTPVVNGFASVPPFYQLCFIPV
Sequence of Catechol O-methyltransferase (Homo sapiens) (P21964 whole entry, looked up): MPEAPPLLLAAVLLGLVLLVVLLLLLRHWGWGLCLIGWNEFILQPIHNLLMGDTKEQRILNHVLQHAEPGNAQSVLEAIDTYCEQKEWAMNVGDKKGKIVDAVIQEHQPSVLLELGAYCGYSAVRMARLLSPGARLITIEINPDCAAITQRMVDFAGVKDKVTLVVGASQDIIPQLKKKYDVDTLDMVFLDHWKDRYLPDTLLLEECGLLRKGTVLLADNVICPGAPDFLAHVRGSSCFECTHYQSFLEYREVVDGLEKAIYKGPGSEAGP
Sequence of Phenylethanolamine N-methyltransferase (Homo sapiens) (P11086 whole entry, looked up): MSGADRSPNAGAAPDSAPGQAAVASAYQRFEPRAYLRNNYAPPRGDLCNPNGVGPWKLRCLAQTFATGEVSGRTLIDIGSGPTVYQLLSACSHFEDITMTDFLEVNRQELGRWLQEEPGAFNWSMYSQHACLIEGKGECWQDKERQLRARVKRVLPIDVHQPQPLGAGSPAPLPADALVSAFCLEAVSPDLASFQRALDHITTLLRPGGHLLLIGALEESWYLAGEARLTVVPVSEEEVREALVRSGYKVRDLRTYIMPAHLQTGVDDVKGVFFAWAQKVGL
Sequence of Cytochrome P450 2D6 (Homo sapiens) (P10635 whole entry, looked up): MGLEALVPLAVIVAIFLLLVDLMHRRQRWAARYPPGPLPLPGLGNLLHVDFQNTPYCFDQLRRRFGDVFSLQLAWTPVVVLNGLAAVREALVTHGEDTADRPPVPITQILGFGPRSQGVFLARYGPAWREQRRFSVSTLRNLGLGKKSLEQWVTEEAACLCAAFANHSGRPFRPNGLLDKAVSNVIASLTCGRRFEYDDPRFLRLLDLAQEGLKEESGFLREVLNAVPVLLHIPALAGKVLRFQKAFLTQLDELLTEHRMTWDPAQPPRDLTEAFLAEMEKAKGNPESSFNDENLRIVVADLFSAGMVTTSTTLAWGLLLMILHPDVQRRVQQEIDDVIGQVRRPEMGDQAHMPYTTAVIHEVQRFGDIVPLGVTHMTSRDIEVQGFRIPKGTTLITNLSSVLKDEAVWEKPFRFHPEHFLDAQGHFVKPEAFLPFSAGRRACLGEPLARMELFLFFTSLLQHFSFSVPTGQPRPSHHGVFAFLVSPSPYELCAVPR
Sequence of N-terminal Xaa-Pro-Lys N-methyltransferase 1 (Homo sapiens) (Q9BV86 whole entry, looked up): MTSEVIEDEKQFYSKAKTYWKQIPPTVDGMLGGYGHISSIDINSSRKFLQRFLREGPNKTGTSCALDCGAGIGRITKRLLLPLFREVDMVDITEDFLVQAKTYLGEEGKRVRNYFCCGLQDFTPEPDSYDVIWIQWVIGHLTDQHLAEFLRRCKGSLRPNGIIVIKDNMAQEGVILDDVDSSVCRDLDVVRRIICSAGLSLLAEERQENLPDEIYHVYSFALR
Sequence of Nicotinamide N-methyltransferase (Homo sapiens) (P40261 whole entry, looked up): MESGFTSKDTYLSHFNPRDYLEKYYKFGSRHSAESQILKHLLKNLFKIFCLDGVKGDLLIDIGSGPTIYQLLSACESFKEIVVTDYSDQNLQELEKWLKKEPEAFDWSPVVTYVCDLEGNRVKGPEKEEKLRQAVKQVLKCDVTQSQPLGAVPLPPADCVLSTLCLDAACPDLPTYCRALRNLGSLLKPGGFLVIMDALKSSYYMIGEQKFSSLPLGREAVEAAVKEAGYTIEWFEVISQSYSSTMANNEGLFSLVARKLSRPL

CN(CC(=O)N(Cc1ccc(C2CCCCC2)cc1)c1ccc(C(=O)O)cc1)S(=O)(=O)c1c(F)c(F)c(F)c(F)c1F
Potency [1]: 19.7 µM (active) | Potency [2]: 2.78 µM (active) | activity change, negative = inhibition [3]: -179% [at 100 µM] (inactive) | Potency [4]: 16.9 µM (active) | Potency [5]: inactive | Potency (NIH3T3): 6.51 µM (active) | Potency (CAOV3): 25.1 µM (active) | Potency (SKOV3): 31.6 µM (active)

Cc1cc(C)c(NC(=O)N(Cc2ccc3c(c2)Cc2ccccc2-3)C2CCCCCC2)c(C)c1
Potency [6]: inactive | Potency [4]: 6.01 µM (active) | activity [7]: -9.37% | activity change, negative = inhibition [8]: -11.3% | activity [9]: -15.8% | activity [10]: -14.1% | Potency [5]: inactive | Potency (CAOV3): inactive | Potency (SKOV3): inactive

CC(=O)N[C@@H](CC(=O)O)C(=O)N[C@@H](CCC(=O)O)C(=O)N[C@H](C(=O)N[C@@H](CC(=O)O)C(=O)Nc1ccc2c(C)cc(=O)oc2c1)C(C)C
max response (HaCat): -44.8% (inactive)

Cc1cc2nc(NCCCO)n(CC(=O)c3cc(C(C)(C)C)c(O)c(C(C)(C)C)c3)c2cc1C
Potency [11]: 18.4 µM (active) | Potency [4]: 13.5 µM (active) | max response (HaCat): -19.8% (inactive)

COc1cc(N2CCN(C(C)=O)CC2)ccc1Nc1ncc(Cl)c(Nc2ccc(N3CCN(C(C)=O)CC3)cc2OC)n1
Potency [11]: 20.6 µM (active) | Potency [4]: 5.35 µM (active) | Potency [12]: 49.4 µM (active) | Z-AUC [13]: 0.859 (inactive) | Z-AUC [13, 16]: 0.393 | Z-AUC ([13]; measured here: PEO4 Z-AUC): 0.132 | Potency (NIH3T3): 4.11 µM (active)

COc1c(N2CC3CCCNC3C2)c(F)cc2c(=O)c(C(=O)O)cn(C3CC3)c12 (stereo unspecified)
Potency (CAOV3): inactive | Potency (SKOV3): inactive

CS(=O)(=O)c1ccc(-c2cn3ccccc3n2)cc1
Potency [1]: 21.5 µM (active) | Potency [6]: 5.49 µM (active) | Potency [4]: 13.8 µM (active) | Potency [12]: 9.55 µM (active) | Potency (CAOV3): 10 µM (active) | Potency (SKOV3): 8.91 µM (active)

Cc1nc2ccc(C(=O)N3CCC4(CC3)CC(=O)c3c(cnn3C(C)C)C4)cc2[nH]1
Potency [14]: inactive | Z-AUC [13]: -0.421 (inactive) | Z-AUC [13, 16]: -0.389 | Z-AUC ([13]; measured here: PEO4 Z-AUC): -0.0398 | max response (HaCat): -28.8% (inactive)

COc1cc(N2CCOCC2)ccc1Nc1ncc(F)c(Nc2ccccc2NS(C)(=O)=O)n1
Potency [4]: 2.13 µM (active) | activity [7]: -0.204% | activity change, negative = inhibition [8]: 2.81% | activity [9]: 3.16% | activity [10]: -0.832% | Potency (HaCat): 7.31 µM (active)

CCNC(=O)[C@@H]1CCCN1C(=O)[C@H](CCCN=C(N)N)NC(=O)[C@H](CC(C)C)NC(=O)[C@@H](CC(C)C)NC(=O)[C@H](Cc1ccc(O)cc1)NC(=O)[C@H](CO)NC(=O)[C@H](Cc1c[nH]c2ccccc12)NC(=O)[C@H](Cc1cnc[nH]1)NC(=O)[C@@H]1CCC(=O)N1
Potency [5]: inactive | Potency (CAOV3): inactive | Potency (SKOV3): inactive | activity, negative = cell killing ([15]; at 45.9 µM (top of the series), tumour line B): -5.52% (inactive) | activity, negative = cell killing ([15]; at 45.9 µM (top of the series), tumour line D): 4.71% (inactive) | activity, negative = cell killing ([15]; at 46 µM (top of the series), tumour line A): -26.4% (inactive) | activity, negative = cell killing ([15]; at 46.1 µM (top of the series), tumour line C): 1.53% (inactive)

CCCCn1ccc(N2CCC(c3ccccc3)CC2)c(Cl)c1=O
Potency [5]: inactive | outcome (HaCat): inactive
